From PubChem BioAssay (Tox21)
Inconclusive results are not listed. Calls of active or inactive are those of the source. Unless noted, calls follow the shape of the dose curve; as a rule, active = well fitted curve in the direction sought with a large enough effect in the repeat runs; inconclusive = weak or mixed curves; inactive = no such curve, though single readings can be large; an effect the other way counts as inactive or inconclusive.

Legend:
[1] = biological target: Luciferin 4-monooxygenase (Photinus pyralis) (UniProt P08659); assay: qHTS assay to identify small molecule inhibitors of firefly luciferase (AID 1224835); also: nearly all actives have a fitted effect of over 25% in size
How it was run: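 Biochemical qHTS: compounds run as interplate titrations against purified firefly enzyme, with D-luciferin and ATP each at its KM concentration. Light output recorded by CCD imaging.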

[2] = qHTS assay to identify small molecule agonists of the constitutive androstane receptor (CAR) signaling pathway - cell viability counter screen (AID 1224836); also: nearly all actives have a fitted effect of over 45% in size
How it was run: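 23 h treatment, 37 C, 5% CO2. Cell line: HepG2 stably expressing hCAR with a CYP2B6-2.2kb construct. Co-treatment: PK11195, 0.75 uM final. Read-out: CellTiter-Fluor fluorescence intensity.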

[3] = qHTS assay to identify small molecule antagonists of the constitutive androstane receptor (CAR) signaling pathway - cell viability counter screen (AID 1224837); also: nearly all actives have a fitted effect of over 45% in size
How it was run: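 Using CellTiter-Fluor, viability is scored in HepG2 cells stably carrying hCAR and a 2.2kb CYP2B6 reporter after 23 hr compound exposure across 15 concentrations, with CITCO present at 50 nM.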

[4] = biological target: Nuclear receptor subfamily 1 group I member 3 (Homo sapiens) (UniProt Q14994); assay: qHTS assay to identify small molecule agonists of the constitutive androstane receptor (CAR) signaling pathway (AID 1224839);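 also: HepG2 cells stably carrying human CAR and a CYP2B6 luciferase reporter; nearly all actives have a fitted effect of over 15% in size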
How it was run: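 Compounds tested at 15 concentrations on HepG2 cells stably harbouring hCAR and CYP2B6-2.2kb reporter constructs, co-treated with PK11195 (0.75 uM final), 24 h at 37 C; luminescent reporter signal quantified.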

[5] = qHTS assay to identify small molecule antagonists of the estrogen related receptor signaling pathway with the pleiotropic PPARgamma coactivator (PGC) from Tox21 10K library - cell viability counter screen (AID 1224840; active = well fitted cell-killing curve with a large enough effect in the repeat runs, not every such curve was filed as active; also: nearly all actives have a fitted effect of over 40% in size)
How it was run: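 Here the PGC/ERR cells serve as a cytotoxicity control: they are exposed to compounds for 17.5 hours at 37 C, and live-cell signal is quantified using CellTiter-Fluor fluorescence.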

[6] = qHTS assay to identify small molecule antagonists of the estrogen related receptor signaling pathway with the pleiotropic PPARgamma coactivator (PGC) from Tox21 10K library (AID 1224841; call rule not given here; also: actives are mostly falling curves and most rising ones were filed inactive; nearly all actives have a fitted effect of over 50% in size)
How it was run: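 Each well held 2,000 PGC/ERR cells, pre-incubated six hours (37 C, 5% CO2). Test substances in DMSO were added by pin tool and left for 18 h at 37 C before luciferase detection by One-Glo.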

[7] = qHTS assay to identify small molecule agonists of the estrogen related receptor signaling pathway with the pleiotropic PPARgamma coactivator (PGC) from Tox21 10K library (AID 1224842); also: nearly all actives have a fitted effect of over 15% in size
How it was run: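 PGC/ERR reporter cell line, 2,000 cells per well, incubated 6 h at 37 C before 23 nL compound in DMSO was added. After 18 h at 37 C, One-Glo luminescence read following 30 min at room temperature.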

[8] = biological target: Thyrotropin receptor (Homo sapiens) (UniProt P16473); assay: qHTS assay to identify small molecule agonists of the thyroid stimulating hormone receptor (TSHR) signaling pathway (AID 1224843; calls by dose curve; also: nearly all actives have a fitted effect of over 45% in size)
How it was run: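 TSHR-HEK293 cells in agonist mode, 30 min room-temperature step, then cAMP measured by competitive HTRF (cAMP-d2 with anti-cAMP cryptate) after 1 h at room temperature. Tested at 15 concentrations in triplicate.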

[9] = qHTS assay to identify small molecule agonists of the hypoxia (HIF-1) signaling pathway - cell viability counter screen (AID 1224844; calls by dose curve; also: nearly all actives have a fitted effect of over 50% in size)
How it was run: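 Multiplexed with the HRE beta-lactamase assay, this viability read used CellTiter-Glo luminescence (30 min, RT) on HRE-bla ME-180 cells treated 17 hrs with compounds in 0.5% dialyzed FBS medium.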

[10] = qHTS assay to identify small molecule agonists of H2AX (AID 1224845; active = well fitted activation curve with a large enough effect in the signal ratio in the repeat runs, not every such curve was filed as active; the % refers to the signal ratio)
How it was run: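 Wild-type CHO-K1 cells, plated overnight, exposed 3hr at 37C to 15 concentrations (0.76% DMSO final). Lysed, then HTRF anti-pH2AX (S139) cryptate and anti-H2AX-d2 antibodies, 24 hr room temperature; 665/620 nm emission read.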

[11] = qHTS assay to identify small molecule agonists of the hypoxia (HIF-1) signaling pathway (AID 1224846; active = well fitted activation curve with a large enough effect in the signal ratio in the repeat runs, not every such curve was filed as active; the % refers to the signal ratio)
How it was run: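 Hypoxia-pathway activation was scored as increased beta-lactamase from an HRE-controlled reporter in ME-180 cells; plated at 2,000 cells per well with 0.5% dialyzed FBS, they were exposed 17 hrs to compounds and then given CCF4-AM.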

[12] = qHTS assay to identify small molecule antagonists of the estrogen related receptor (ERR) signaling pathway from Tox21 library (AID 1224848); also: nearly all actives have a fitted effect of over 50% in size
How it was run: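 ERR reporter cell line (from NTP) seeded 2,000 cells/well, rested 6 h at 37 C/5% CO2, then pin-dosed with compounds in DMSO. After 18 h at 37 C, ONE-Glo added; luminescence read after 30 min at room temperature.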

[13] = qHTS assay to identify small molecule agonists of the estrogen related receptor (ERR) signaling pathway from Tox21 library (AID 1224849; calls by dose curve; also: nearly all actives have a fitted effect of over 15% in size); settings: ERR reporter cell line, ONE-Glo luciferase, 18 h; at 92.4 µM (top of the series) unless noted
How it was run: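 Six hours post-seeding at 37 C/5% CO2, ERR cells receive DMSO-solubilised compounds; after 18 h at 37 C, ONE-Glo reagent is applied and luminescence recorded.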

[14] = qHTS RealTime-Glo MT Cell Viability Assay in HepG2 cells - 24 hour (AID 1224867); also: nearly all actives have a fitted effect of over 50% in size
How it was run: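 Cells + NanoLuc/prosubstrate dispensed (600 cells/well) → 5 h at 37 C/5% CO2 → compounds in DMSO transferred → 40 h incubation at 37 C, luminescence read at 0, 8, 16, 24, 32, 40 h.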

[15] = qHTS RealTime-Glo MT Cell Viability Assay in HEK293 cells - 32 hour (AID 1224868)
How it was run: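 Tox21 10K qHTS, HEK293, 600 cells/well, RealTime-Glo reagent co-dispensed with cells; 5 h preincubation, compound by pintool, 37 C, luminescence at 0–40 h.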

[16] = qHTS RealTime-Glo MT Cell Viability Assay in HepG2 cells - 40 hour (AID 1224870); also: nearly all actives have a fitted effect of over 50% in size
How it was run: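 HepG2 cells (600/well) mixed with RealTime-Glo MT reagent, settled 5 h at 37 C/5% CO2 before compound addition. Nonlytic NanoLuc luminescence from viable-cell prosubstrate reduction read repeatedly during 40 h treatment at 37 C.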

[17] = A CellTox Green Cytotoxicity Assay to monitor cytotoxicity in HEK293 cells - 40 hour (AID 1224871); also: nearly all actives have a fitted effect of over 45% in size
How it was run: (§1)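 Seeding of HEK293 cells together with cytotoxicity dye preceded a 5 h incubation at 37 C/5% CO2. Test compounds in DMSO were then added and fluorescence monitored across 40 h.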

[18] = biological target: Nuclear receptor subfamily 1 group I member 3 (Homo sapiens) (UniProt Q14994); assay: qHTS assay to identify small molecule antagonists of the constitutive androstane receptor (CAR) signaling pathway (AID 1224838);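 also: HepG2 cells stably expressing hCAR with CYP2B6 luciferase reporter stimulated by CITCO; nearly all actives have a fitted effect of over 40% in size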
How it was run: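 Reporter luminescence was quantified after 24 h exposure of hCAR/CYP2B6-2.2kb double-stable HepG2 cells to compounds at 15 concentrations in the presence of 50 nM CITCO final.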

[19] = qHTS assay to identify small molecule agonists of H2AX - cell viability counter screen (AID 1224847; calls by dose curve; also: top concentration of the series differs between compounds; nearly all actives have a fitted effect of over 30% in size)
How it was run: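 Compounds tested at 15 concentrations were incubated 3 hr at 37C with wild-type CHO-K1 cells; cellular ATP-based luminescence (CellTiter-Glo) indicated viability.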

[20] = A CellTox Green Cytotoxicity Assay to monitor cytotoxicity in HEK293 cells - 0 hour (AID 1224869); also: nearly all actives have a fitted effect of over 50% in size
How it was run: as §1
% is scaled to controls: 0 for no effect and ±100 for the full control effect.

Chain of Luciferin 4-monooxygenase (Photinus pyralis) (P08659 whole entry, looked up): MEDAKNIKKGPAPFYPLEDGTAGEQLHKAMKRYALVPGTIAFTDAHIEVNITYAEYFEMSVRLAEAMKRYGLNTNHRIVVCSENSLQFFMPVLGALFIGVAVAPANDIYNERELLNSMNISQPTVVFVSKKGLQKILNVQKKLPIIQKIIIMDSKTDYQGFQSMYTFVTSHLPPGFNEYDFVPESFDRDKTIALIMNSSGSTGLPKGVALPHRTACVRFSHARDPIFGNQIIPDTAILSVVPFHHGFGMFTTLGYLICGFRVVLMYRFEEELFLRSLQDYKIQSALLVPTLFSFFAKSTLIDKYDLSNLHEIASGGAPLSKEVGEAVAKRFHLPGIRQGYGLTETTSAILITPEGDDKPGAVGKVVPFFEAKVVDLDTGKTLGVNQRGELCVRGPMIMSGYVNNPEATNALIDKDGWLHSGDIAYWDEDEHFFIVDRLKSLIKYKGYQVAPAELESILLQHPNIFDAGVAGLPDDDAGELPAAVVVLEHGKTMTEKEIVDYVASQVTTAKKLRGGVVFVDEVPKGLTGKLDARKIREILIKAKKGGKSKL
Chain of Thyrotropin receptor (Homo sapiens) (P16473 whole entry, looked up): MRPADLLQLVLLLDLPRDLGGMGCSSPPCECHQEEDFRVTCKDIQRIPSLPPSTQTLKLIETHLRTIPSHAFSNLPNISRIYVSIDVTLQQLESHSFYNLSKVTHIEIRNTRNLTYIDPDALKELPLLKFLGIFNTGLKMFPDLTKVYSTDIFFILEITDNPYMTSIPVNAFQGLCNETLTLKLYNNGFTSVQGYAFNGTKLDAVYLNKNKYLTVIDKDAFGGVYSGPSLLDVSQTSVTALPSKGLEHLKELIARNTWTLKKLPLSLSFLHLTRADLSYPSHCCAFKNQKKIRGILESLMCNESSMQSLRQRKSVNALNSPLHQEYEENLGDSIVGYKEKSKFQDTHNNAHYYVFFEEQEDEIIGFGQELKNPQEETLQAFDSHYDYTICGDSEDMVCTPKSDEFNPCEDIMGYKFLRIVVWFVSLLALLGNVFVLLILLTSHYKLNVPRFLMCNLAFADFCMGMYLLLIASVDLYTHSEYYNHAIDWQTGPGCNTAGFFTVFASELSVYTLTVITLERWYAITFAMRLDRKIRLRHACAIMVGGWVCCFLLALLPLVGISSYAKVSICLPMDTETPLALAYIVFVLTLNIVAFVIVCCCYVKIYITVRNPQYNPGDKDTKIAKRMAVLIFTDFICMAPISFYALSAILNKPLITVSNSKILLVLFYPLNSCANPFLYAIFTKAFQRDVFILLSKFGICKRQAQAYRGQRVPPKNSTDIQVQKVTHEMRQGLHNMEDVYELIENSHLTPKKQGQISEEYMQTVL
Chain of Nuclear receptor subfamily 1 group I member 3 (Homo sapiens) (Q14994 whole entry, looked up): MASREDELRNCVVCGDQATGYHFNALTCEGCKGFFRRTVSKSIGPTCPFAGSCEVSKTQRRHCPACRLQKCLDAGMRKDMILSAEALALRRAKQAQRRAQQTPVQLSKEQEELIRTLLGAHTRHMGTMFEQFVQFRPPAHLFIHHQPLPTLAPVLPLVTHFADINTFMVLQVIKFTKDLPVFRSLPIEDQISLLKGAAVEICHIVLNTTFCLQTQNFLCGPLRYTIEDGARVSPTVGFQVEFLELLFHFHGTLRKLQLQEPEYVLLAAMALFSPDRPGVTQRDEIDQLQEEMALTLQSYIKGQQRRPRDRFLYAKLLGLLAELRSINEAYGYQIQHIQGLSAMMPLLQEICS

CC(C)OC(C)C
inactive: Potency [1] | Potency [2] | Potency [3] | Potency [4] | Potency [5] | Potency [6] | Potency [7] | Potency [8] | Potency [9] | Potency [10] | outcome [11] | Potency [12] | activity change, positive = activation [13] -8.47% | Potency [14] | Potency [15] | Potency [16] | Potency [17]

C[C@@H](N)C(=O)O
inactive: Potency [1] | Potency [2] | Potency [3] | Potency [18] | Potency [5] | Potency [8] | Potency [9] | Potency [10] | outcome [11] | Potency [19] | Potency [14] | Potency [20] | Potency [16] | Potency [17]

CCOC(=O)NCCC[Si](OCC)(OCC)OCC
inactive: Potency [1] | Potency [2] | Potency [3] | Potency [18] | Potency [5] | Potency [6] | Potency [7] | Potency [8] | Potency [10] | outcome [11] | Potency [19] | Potency [12] | activity change, positive = activation [13] -9.42% | Potency [14] | Potency [15] | Potency [20] | Potency [16] | Potency [17]

CN1CCC[C@@H]1Cc1c[nH]c2ccc(CCS(=O)(=O)c3ccccc3)cc12
inactive: Potency [1] | Potency [2] | Potency [3] | Potency [4] | Potency [5] | Potency [8] | Potency [9] | Potency [10] | outcome [11] | Potency [12] | activity change, positive = activation [13] -4.97% [at 42.5 µM] | Potency [14] | Potency [15] | Potency [20] | Potency [16] | Potency [17]

NNS(=O)(=O)c1ccc(Oc2ccc(S(=O)(=O)NN)cc2)cc1
inactive: Potency [1] | Potency [2] | Potency [3] | Potency [5] | Potency [6] | Potency [7] | Potency [8] | Potency [9] | outcome [11] | Potency [12] | activity change, positive = activation [13] -13.2% | Potency [14] | Potency [15] | Potency [20] | Potency [16] | Potency [17]

CCN(CC)CC1CCCCN1CC(=O)N1c2ccccc2C(=O)Nc2cccnc21 (stereo unspecified)
inactive: Potency [1] | Potency [2] | Potency [3] | Potency [5] | Potency [6] | Potency [7] | Potency [8] | Potency [9] | Potency [10] | outcome [11] | Potency [19] | Potency [12] | activity change, positive = activation [13] 8.53% [at 42.5 µM] | Potency [14] | Potency [15] | Potency [20] | Potency [17]

CC(=O)Nc1ccc(C)c(Cl)c1
inactive: Potency [1] | Potency [2] | Potency [3] | Potency [4] | Potency [5] | Potency [8] | outcome [11] | Potency [19] | Potency [14] | Potency [15] | Potency [20] | Potency [16] | Potency [17]
